Results reported in PubChem BioAssay (NCI).
About 79,000 compounds went through this panel and 15% of them were active in at least one assay; those are over-represented in the sample as a whole. Calls of active or inactive are those of the source. Rule as the data show it: active = growth inhibition above about 70%; inactive = the rest.

How the values were obtained:
[1] = NCI Yeast Anticancer Drug Screen. Data for the rad52 strain (AID 147);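 also: 0% = growth of vehicle-treated control cultures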; conditions: S. cerevisiae rad52 mutant growth inhibition, stronger effect = higher value
In short: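 Compounds are applied to a genetically defined yeast strain lacking normal DNA damage repair, and inhibition of growth is expressed relative to cultures given vehicle only.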

[2] = NCI Yeast Anticancer Drug Screen. Data for the wt1 strain (AID 149);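 also: 0% = growth of vehicle-treated wt1 cultures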; conditions: S. cerevisiae wt1 strain (SPY 50644) growth inhibition, stronger effect = higher value
In short: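 Using yeast strain wt1, compound-induced growth inhibition was determined against vehicle-treated cultures.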

[3] = NCI Yeast Anticancer Drug Screen. Data for the rad50EPP+ strain (AID 151);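 also: 0% = growth of vehicle-treated control cultures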; conditions: S. cerevisiae rad50 mutant strain, stronger effect = higher value
In short: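 Compounds were applied to the rad50EPP+ yeast strain, which bears a defined DNA repair alteration, and growth inhibition was determined relative to vehicle-treated cultures.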

[4] = NCI Yeast Anticancer Drug Screen. Data for the mgt1 strain (AID 153); conditions: S. cerevisiae mgt1 mutant growth inhibition, stronger effect = higher value
In short: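 Strain: mgt1 yeast, one of a set carrying defined DNA damage repair or cell cycle control alterations. Compound-treated growth compared with vehicle.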

[5] = NCI Yeast Anticancer Drug Screen. Data for the rad50 strain (AID 155);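 also: 0% = growth of vehicle-only cultures of the same strain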; conditions: S. cerevisiae rad50 strain growth inhibition, stronger effect = higher value
In short: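 Relative growth inhibition (compound vs vehicle) was measured in yeast with a defined repair-gene alteration.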

[6] = NCI Yeast Anticancer Drug Screen. Data for the mec2-1 strain (AID 157); conditions: S. cerevisiae mec2-1 strain, stronger effect = higher value
In short: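 Strain: mec2-1 (DNA repair/cell cycle alteration). Compound exposure, then growth measured; inhibition expressed relative to vehicle.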

[7] = NCI Yeast Anticancer Drug Screen. Data for the sgs1 mgt1 strain (AID 161);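 also: 0% = growth of cultures given vehicle only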; conditions: S. cerevisiae sgs1 mgt1 strain, stronger effect = higher value
In short: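 Mutant yeast exposed to compound; growth scored against vehicle-only wells.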

[8] = NCI Yeast Anticancer Drug Screen. Data for the CLN2oe strain (AID 163);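 also: 0% = growth of vehicle-only control cultures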; conditions: S. cerevisiae CLN2oe strain, stronger effect = higher value
In short: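 Growth of a genetically modified yeast strain is measured after compound exposure and compared with cultures given vehicle alone.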

[9] = NCI Yeast Anticancer Drug Screen. Data for the cln2 rad14 strain (AID 165);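 also: 0% = growth equal to vehicle treated cultures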; conditions: S. cerevisiae cln2 rad14 strain, stronger effect = higher value
In short: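 Compounds are applied to the cln2 rad14 yeast strain, and growth is then compared with that of vehicle-treated cultures to give inhibition.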

[10] = NCI Yeast Anticancer Drug Screen. Data for the bub3 strain (AID 167); conditions: S. cerevisiae bub3 mutant strain, stronger effect = higher value
In short: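 Screening used yeast with an engineered genetic alteration affecting cell cycle control. Compound-exposed cultures were compared with vehicle cultures, and reduced growth was taken as inhibition.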

[11] = NCI Yeast Anticancer Drug Screen. Data for the wt2 strain (AID 169);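 also: 0% = growth of vehicle-treated yeast cultures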; conditions: S. cerevisiae wt2 strain growth inhibition, stronger effect = higher value
In short: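 This strain belongs to a panel of yeast strains with defined genetic alterations in DNA damage repair or cell cycle control. Compounds are applied, and growth inhibition is measured against vehicle-treated cultures.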

[12] = NCI Yeast Anticancer Drug Screen. Data for the mlh1 strain (AID 171);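 also: 0% = growth of vehicle-treated control cultures of the same strain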; conditions: S. cerevisiae mlh1 strain growth inhibition, stronger effect = higher value
In short: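 Growth of the mutant yeast strain after compound exposure, expressed as inhibition relative to vehicle-only controls.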

[13] = NCI Yeast Anticancer Drug Screen. Data for the mlh1 rad18 strain (AID 175); conditions: S. cerevisiae mlh1 rad18 strain growth inhibition, stronger effect = higher value
In short: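 Read-out is yeast growth inhibition, calculated against vehicle-only controls. The compound was applied to a strain engineered with DNA damage repair alterations.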

[14] = NCI Yeast Anticancer Drug Screen. Data for the rad18 strain (AID 177); conditions: S. cerevisiae rad18 mutant growth inhibition, stronger effect = higher value
In short: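 Growth of the mutant yeast strain after compound exposure, normalised to vehicle-only cultures.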

[15] = NCI Yeast Anticancer Drug Screen. Data for the rad14 strain (AID 159);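 also: 0% = growth of vehicle-treated control cultures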; conditions: S. cerevisiae rad14 strain growth inhibition, stronger effect = higher value
In short: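 Screen for anticancer potential: a yeast strain altered in DNA damage repair is grown with compound, and reduced growth is quantified against vehicle controls.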

[16] = NCI Yeast Anticancer Drug Screen. Data for the sgs1 strain (AID 173);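 also: 0% = growth of vehicle-only control cultures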; conditions: S. cerevisiae sgs1 mutant, stronger effect = higher value
In short: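 Growth of a yeast strain bearing a defined genetic alteration is measured after compound treatment. Inhibition is expressed relative to vehicle-only controls.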

[17] = at 5.0 µM (retest, dose inferred, filed as 0.5)
[18] = at 50.0 µM (retest, dose inferred, filed as 5.0)

Measured: growth inhibition

CCOC1=C/C(=N\Nc2ccc([N+](=O)[O-])cc2)CCC1
active: [3]; at 11.0 µM 70% | [3]; at 33.0 µM 87% | [10]; at 50.0 µM 95% | [13]; [18] 87%
inactive: [1]; at 1.2 µM 0% | [1]; at 3.7 µM 8% | [1]; at 11.0 µM 29% | [1]; at 33.0 µM 69% | [1]; at 100.0 µM 26% | [2]; at 1.2 µM 0% | [2]; at 3.7 µM 7% | [2]; at 11.0 µM 9% | [2]; at 33.0 µM 24% | [2]; at 100.0 µM 18% | [3]; at 1.2 µM 3% | [3]; at 3.7 µM 20% | [3]; at 100.0 µM 58% | [4]; at 1.2 µM 3% | [4]; at 3.7 µM 9% | [4]; at 11.0 µM 18% | [4]; at 33.0 µM 22% | [4]; at 100.0 µM 10% | [5]; at 1.2 µM 3% | [5]; at 3.7 µM 10% | [5]; [17] 17% | [5]; at 11.0 µM 22% | [5]; at 33.0 µM 30% | [5]; [18] 51% | [5]; at 50.0 µM 23.4% | [5]; at 100.0 µM 10% | [6]; at 1.2 µM 0% | [6]; at 3.7 µM 5% | [6]; [17] 1% | [6]; at 11.0 µM 19% | [6]; at 33.0 µM 31% | [6]; [18] 67% | [6]; at 50.0 µM 37.9% | [6]; at 100.0 µM 11% | [7]; [17] 10% | [7]; [18] 21% | [7]; at 50.0 µM 48.6% | [8]; at 1.2 µM -1% | [8]; at 3.7 µM -6% | [8]; at 11.0 µM 21% | [8]; at 33.0 µM 15% | [8]; at 100.0 µM -5% | [9]; [17] 5% | [9]; [18] 10% | [9]; at 50.0 µM 29.5% | [10]; at 1.2 µM -3% | [10]; at 3.7 µM 4% | [10]; [17] -1% | [10]; at 11.0 µM 11% | [10]; at 33.0 µM 15% | [10]; [18] 33% | [10]; at 100.0 µM 18% | [11]; at 1.2 µM -1% | [11]; at 3.7 µM 3% | [11]; at 11.0 µM 7% | [11]; at 33.0 µM 24% | [11]; at 100.0 µM 11% | [12]; at 1.2 µM 0% | [12]; at 3.7 µM 5% | [12]; at 11.0 µM 11% | [12]; at 33.0 µM 17% | [12]; at 100.0 µM 7% | [13]; [17] 21% | [13]; at 50.0 µM 41.7% | [14]; at 1.2 µM 4% | [14]; at 3.7 µM 8% | [14]; at 11.0 µM 30% | [14]; at 33.0 µM 62% | [14]; at 100.0 µM 55%

O=C1NC(SSC2=NNC3(C(=O)N2)c2ccccc2-c2ccccc23)=NNC12c1ccccc1-c1ccccc12
inactive: [1]; at 1.2 µM 2% | [1]; at 3.7 µM -1% | [1]; at 11.0 µM 1% | [1]; at 33.0 µM 8% | [1]; at 100.0 µM 33% | [2]; at 1.2 µM 0% | [2]; at 3.7 µM 0% | [2]; at 11.0 µM 0% | [2]; at 33.0 µM 1% | [2]; at 100.0 µM 5% | [3]; at 1.2 µM 8% | [3]; at 3.7 µM 9% | [3]; at 11.0 µM 20% | [3]; at 33.0 µM 43% | [3]; at 100.0 µM 63% | [5]; at 1.2 µM -1% | [5]; at 3.7 µM 7% | [5]; [17] -4% | [5]; at 11.0 µM -13% | [5]; at 33.0 µM 18% | [5]; [18] 53% | [5]; at 100.0 µM 37% | [6]; at 1.2 µM 1% | [6]; at 3.7 µM 2% | [6]; [17] -11% | [6]; at 11.0 µM 3% | [6]; at 33.0 µM 7% | [6]; [18] 10% | [6]; at 100.0 µM 13% | [15]; at 1.2 µM -1% | [15]; at 3.7 µM -4% | [15]; at 11.0 µM -1% | [15]; at 33.0 µM 2% | [15]; at 100.0 µM 8% | [7]; [17] -7% | [7]; [18] -23% | [8]; at 1.2 µM 4% | [8]; at 3.7 µM 1% | [8]; at 11.0 µM 1% | [8]; at 33.0 µM 5% | [8]; at 100.0 µM 2% | [9]; [17] 0% | [9]; [18] -14% | [9]; at 50.0 µM 51.8% | [10]; at 1.2 µM 4% | [10]; at 3.7 µM 6% | [10]; [17] 10% | [10]; at 11.0 µM 7% | [10]; at 33.0 µM 12% | [10]; [18] 25% | [10]; at 100.0 µM 12% | [11]; at 1.2 µM -1% | [11]; at 3.7 µM -3% | [11]; at 11.0 µM -3% | [11]; at 33.0 µM 0% | [11]; at 100.0 µM 5% | [12]; at 1.2 µM 3% | [12]; at 3.7 µM 1% | [12]; at 11.0 µM 2% | [12]; at 33.0 µM 8% | [12]; at 100.0 µM 17% | [16]; at 1.2 µM -4% | [16]; at 3.7 µM -1% | [16]; at 11.0 µM -6% | [16]; at 33.0 µM 1% | [16]; at 100.0 µM 11% | [13]; [17] -11% | [13]; [18] -7% | [14]; at 1.2 µM 0% | [14]; at 3.7 µM 3% | [14]; at 11.0 µM 5% | [14]; at 33.0 µM 5% | [14]; at 100.0 µM 9%
active: [5]; at 50.0 µM 96.2% | [6]; at 50.0 µM 80% | [7]; at 50.0 µM 80.5% | [10]; at 50.0 µM 86.5% | [13]; at 50.0 µM 96.2%
